Test results taken from PubChem BioAssay AID493170 (National Center for Advancing Translational Sciences (NCATS), 2011).
Records with an inconclusive call do not appear. Values without a mark were called inactive. Active and inactive are the calls of the source. The call rests on the fitted dose curve; in most records, active means well fitted inhibition curve with a large enough effect; inconclusive means small, poorly fitted or top-dose-only effect, or effect the other way; inactive means flat fitted curve, though single readings scatter.

Target: Ubiquitin carboxyl-terminal hydrolase 2 (Homo sapiens) (UniProt O75604)
Experiment: Ub-rhodamine 110 based assay for inhibitors Ubiquitin-specific Protease USP2a; further: nearly all actives have a fitted effect of over 50% in size
Details: USP2a Ub-rhodamine110 cleavage, fluorescence; series mostly up to 38.3 µM; activity change, negative = inhibition: at the top concentration
How it was run: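 Kinetic fluorescence (485/531 nm) read each minute over 7 min after adding Ub-Rhod110 (150 nM final) to USP2a (5 nM final). The enzyme had 30 min RT exposure to compounds beforehand in Tris pH 8.0 buffer with CaCl2, CHAPS and beta-ME.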
On the % scale 0 is the no-effect control and ±100 the full control effect; potency means the concentration at half of the fitted maximal effect.

Ubiquitin carboxyl-terminal hydrolase 2 (Homo sapiens), sequence (O75604 whole entry, looked up): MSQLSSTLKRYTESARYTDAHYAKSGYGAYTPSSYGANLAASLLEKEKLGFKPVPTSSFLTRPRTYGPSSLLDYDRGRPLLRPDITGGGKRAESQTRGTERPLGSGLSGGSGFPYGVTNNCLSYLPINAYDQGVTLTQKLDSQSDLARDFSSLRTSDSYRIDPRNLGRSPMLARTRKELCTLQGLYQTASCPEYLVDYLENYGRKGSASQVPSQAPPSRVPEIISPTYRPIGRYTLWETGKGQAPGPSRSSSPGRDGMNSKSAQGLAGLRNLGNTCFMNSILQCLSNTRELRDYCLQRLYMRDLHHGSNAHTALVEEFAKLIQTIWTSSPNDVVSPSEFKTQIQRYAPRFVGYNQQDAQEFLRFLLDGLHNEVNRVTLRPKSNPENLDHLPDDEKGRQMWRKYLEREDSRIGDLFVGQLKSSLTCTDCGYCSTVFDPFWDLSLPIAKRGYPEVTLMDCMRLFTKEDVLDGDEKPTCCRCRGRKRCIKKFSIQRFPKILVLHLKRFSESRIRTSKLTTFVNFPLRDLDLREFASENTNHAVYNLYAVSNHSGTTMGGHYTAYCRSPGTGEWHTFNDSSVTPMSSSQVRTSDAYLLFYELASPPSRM

Row | Structure (SMILES) | activity change, negative = inhibition [%] | Potency
1 | CCC/C(O)=C1\C(=O)CC(C)(C)CC1=Nc1ccc(OC)cc1OC | -10.9 | 
2 | O=C(CSc1nc2ccccc2[nH]1)Nc1ccc2c(c1)OCCO2 | -8.95 | 
3 | COC(=O)c1[nH]c2ccccc2c1NC(=O)CN1CCCc2ccccc21 | -15.7 | 
4 | O=C1COc2ccc(C(=O)COC(=O)/C=C/c3ccc(Br)o3)cc2N1 |  | 2.24 µM (active)
5 | Cc1cc(-c2nnc3n2N=C(c2ccc(-c4ccccc4)cc2)CS3)n[nH]1 |  | 11.2 µM (active)
6 | Cc1cccc(OCC(=O)Nc2ccc(N3CCCC3)cc2)c1C |  | 11.2 µM (active)
7 | Cc1ccc(C(=O)C(=S)N2CCOCC2)cc1 | 7.4 | 
8 | COc1ccc(C(=O)OCC(=O)c2c[nH]c3ccccc23)c(OC)c1 | -10.9 | 
9 | N#Cc1c(SCC(=O)Nc2nc3ccccc3s2)sc2c(O)cc(=O)[nH]c12 |  | 8.91 µM (active)
10 | Cc1n[nH]c(C)c1S(=O)(=O)N1CCCC(C(=O)Nc2nccs2)C1 (configuration not stated) | 19.5 | 
11 | COc1ccc(-c2nnn(CC(=O)N3CCOCC3)n2)cc1 | -7.05 | 
12 | Cc1cccc2c1N(CCCOc1ccc(C(C)(C)C)cc1)C(=O)C2=O | -18.2 | 
13 | CC(C)n1nc(C(=O)Nc2ccccc2N2CCOCC2)c2ccccc2c1=O | -15.2 | 
14 | COC(=O)CC1Oc2ccc(C)cc2NC1=O (configuration not stated) | -1.3 | 
15 | O=C(O)CP(=O)(c1ccccc1)c1ccccc1 | -4.26 | 
16 | CC(C)(C)[C@H]1COC(=O)[C@@H](Cc2ccc(F)cc2)C/C=C\C[C@@H](CC(=O)N[C@H](CO)Cc2ccccc2)C(=O)N1 | -1.31 | 
17 | Cc1cc(NC(=O)c2cccc(S(=O)(=O)N(C)C)c2)n(-c2ccccn2)n1 | -14.6 | 
